Rows were chosen to be rich in hits. Some 0.51% of all compounds tested hit in one or more screens of this group.
AddAB inh: less growth of phage-infected E. coli with AddAB. inhibition, % at 11.9 µM. E. coli expressing H. pylori AddAB, absorbance growth. hit rate 0.29% among 330,000; in the data active means inhibition above about 12%
phage Ecoli inh: E. coli growth loss with phage present; inhibition, % at 11.9 µM; hit rate 0.26% among 360,000; growth absorbance; in the data active means inhibition above about 11%
Tat transport: blocks Tat-dependent protein export in E. coli | hit rate 0.036% among 340,000 | AID 488895 | inhibition, % at 10 µM | E. coli MC4100 TorA-mCherry Tat export, fluorescence;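 active means mean replicate inhibition at least 50% and at least half of replicates individually reaching 50%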;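 further: exported cargo escapes ClpAP degradation while cytoplasmic cargo is degraded and loses fluorescence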
E coli growth-1: inhibitors of Escherichia coli growth | OD600, 23 h; active compounds read low | hit rate 0.21% among 330,000 | OD600 absorbance (concentration not given with the values) | AID 1053175;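 active means OD600 absorbance below the run mean of sample wells minus 3.6 SD, in any replicate, cut at about 0.56 in these data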
E coli growth-2: bacterial growth inhibition, counter-screen for AddAB inhibitors; inhibition, % at 11.9 µM; E. coli V3065 growth, OD600 absorbance, 18 h; hit rate 0.27% among 330,000;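 active means inhibition above the campaign's mean inhibition across all tested compounds plus 3 SD, cut at about 9.9% in these data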;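 further: uninfected addAB+ strain grown without phage in ampicillin broth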
AddAB conf: confirmation screen: growth loss of phage-infected E. coli expressing H. pylori AddAB | E. coli V3065 expressing H. pylori AddAB, T4 phage, OD; T4 phage with gene 2 nonsense mutations | shares compounds with AddAB inh | hit rate 64% among 880 | AID 488942 | inhibition, % at 11.9 µM;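 active means mean inhibition above a set limit taken from the earlier primary screen, cut at about 13% in these data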;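 further: higher means less bacterial growth since AddAB block lets phage replicate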
RecBCD counter: AddAB counter-screen: growth loss of RecBCD+ E. coli infected with mutant T4 phage; E. coli V66 + mutant T4 phage, OD growth; inhibition, % at 11.9 µM; shares compounds with AddAB inh; hit rate 73% among 880;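 active means mean inhibition above the mean of solvent-only control wells plus 3 SD, cut at about 4% in these data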;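 further: optical density read after an 18 h incubation at 37 °C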
bact viab count: reduces bacterial viability, AddAB inhibitor counter-screen; shares compounds with AddAB inh; absorbance (AddAB counterscreen); inhibition, % at 11.9 µM; hit rate 35% among 880; AID 488956; in the data active means inhibition above about 25%
Large screens that a line does not name were inactive (follow-up assays come after a bar, where shown).

CN1CCN(c2ccccc2NC(=O)c2ccc([N+](=O)[O-])o2)CC1	AddAB inh 27, E coli growth-2 25 (no result: phage Ecoli inh) | AddAB conf 101 | RecBCD counter 11 | bact viab count 38
CC(NC(=O)c1nc[nH]c1C(=O)NC(CCCCN)C(=O)OC(C)(C)C)C(=O)OC(C)(C)C (stereo not given)	none (no result: AddAB inh, phage Ecoli inh, Tat transport, E coli growth-2)
CN1CC(=O)N2C(Cc3c([nH]c4ccccc34)C2c2ccc3c(c2)OCO3)C1=O (stereo not given)	none (no result: AddAB inh, phage Ecoli inh, Tat transport, E coli growth-2)
CC(C)CC(=O)NC(c1cccs1)c1ccc2cccnc2c1O (stereo not given)	AddAB inh 26, E coli growth-2 35 (no result: phage Ecoli inh) | AddAB conf 26 | RecBCD counter 23 | bact viab count inactive
CCN1C(=O)C(CC(=O)Nc2cccc(C(C)=O)c2)SC1=Nc1ccccn1 (stereo not given)	none (no result: AddAB inh, phage Ecoli inh, Tat transport, E coli growth-2)
O=c1[nH]c(=O)n([C@H]2C[C@H](O)[C@@H](CO)O2)cc1I	none (no result: E coli growth-1)
O=C(COC(=O)c1ccc([N+](=O)[O-])s1)c1ccc[nH]1	AddAB inh 12 (no result: E coli growth-1) | AddAB conf 68 | RecBCD counter inactive | bact viab count inactive
C=CCC(CC(=O)NCCO)C(=O)NC(COC(=O)C(CC=C)Cc1ccc(F)cc1)C(C)(C)C (stereo not given)	none (no result: AddAB inh, phage Ecoli inh, Tat transport, E coli growth-2)
C=CCSc1nc2sc(C)c(C)c2c(=O)[nH]1	AddAB inh 16.9 | AddAB conf inactive | RecBCD counter inactive | bact viab count inactive
O=c1c(O)c(-c2ccccc2)oc2cc(O)cc(O)c12	none
O=C(NCc1ccco1)c1ccc([N+](=O)[O-])o1	AddAB inh 35 (no result: E coli growth-1) | AddAB conf 76 | RecBCD counter 6.6 | bact viab count inactive
O=C(O)CCCCCn1c(SCC(=O)c2ccc(O)c(O)c2)nc2ccsc2c1=O	none
COc1ccc(/C=N/Nc2ncnc(Cl)c2N)cc1OC	none (no result: E coli growth-1)
O=C(Cn1cc(C(=O)c2ccco2)c2ccccc21)Nc1ccccc1	AddAB inh 17, E coli growth-2 16 | AddAB conf inactive | RecBCD counter 11 | bact viab count inactive
COc1cc2cccc(OC)c(=O)c2c(OC)c1OC	none
CCOC(=O)c1[nH]c2ccccc2c1NC(C)=O	none
Cc1cc(C(C)(C)C)cc(C)c1CC1=NCCN1	AddAB inh 14, E coli growth-2 10.0 | AddAB conf 53 | RecBCD counter inactive | bact viab count inactive
COc1ccc(OC)c(C2CC(=O)C(C)C(c3cc(OC)ccc3OC)N2)c1 (stereo not given)	AddAB inh 13, E coli growth-2 11 | AddAB conf inactive | RecBCD counter inactive | bact viab count inactive
CC1CCCC(C)N1N=Cc1ccc(Cl)cc1 (stereo not given)	none (no result: AddAB inh, phage Ecoli inh, Tat transport, E coli growth-2)
O=C(COc1ccc(Cl)cc1[N+](=O)[O-])NC1CCCCC1	AddAB inh 35.5, E coli growth-2 20.3 | AddAB conf inactive | RecBCD counter inactive | bact viab count inactive
CCOC(=O)C1C2COc3ccc(Cl)cc3C2N2C(=O)CN(Cc3ccccc3)C(=O)[C@@]12C (stereo not given in full)	none (no result: AddAB inh, phage Ecoli inh, Tat transport, E coli growth-2)
O=C(CSc1ncnc2nc[nH]c12)c1ccc(Cl)cc1	AddAB inh 20 | AddAB conf 17 | RecBCD counter inactive | bact viab count inactive
CCOC(=O)c1c(C)nc(C)c2c(=O)oc3ccccc3c12	AddAB inh 98, E coli growth-2 99 | AddAB conf inactive | RecBCD counter inactive | bact viab count inactive
CC(=NNS(=O)(=O)c1ccc(Cl)cc1)c1cccc(O)c1	none (no result: AddAB inh, phage Ecoli inh, Tat transport, E coli growth-2)
C=CCN(c1ccccc1)S(=O)(=O)c1cccc(C(=O)NNC(=O)c2ccccc2O)c1	AddAB inh 12.2 | AddAB conf inactive | RecBCD counter inactive | bact viab count inactive
CCc1cccc(NC(=O)CCCSc2nc3ccccc3[nH]2)c1	AddAB inh 12 | AddAB conf inactive | RecBCD counter inactive | bact viab count inactive
Nc1nonc1C(=O)NCCN=Cc1cc(Cc2ccccc2)cc(Br)c1O	AddAB inh 18, Tat transport inconclusive (no result: phage Ecoli inh) | AddAB conf 20 | RecBCD counter 8.8 | bact viab count inactive
Cn1c(OCc2cccnc2)nc2c1c(=O)n(Cc1ccc(Br)cc1)c(=O)n2C	AddAB inh 23, E coli growth-2 84 | AddAB conf inactive | RecBCD counter inactive | bact viab count inactive
O=C(CSc1ccsc1[N+](=O)[O-])NCc1ccco1	AddAB inh 30, E coli growth-2 21 | AddAB conf 52 | RecBCD counter 5.0 | bact viab count 26
CN(C)c1nc(NN=Cc2ccc(Cl)c([N+](=O)[O-])c2)nc(Nc2ccc(F)cc2)n1	none (no result: AddAB inh, phage Ecoli inh, Tat transport, E coli growth-2)
CCCS(=O)(=O)N1CCC(C(=O)NCc2ccccc2Cl)CC1	AddAB inh 12 | AddAB conf 14 | RecBCD counter 5.8 | bact viab count inactive
COC(=O)c1cc(=O)n(CCc2ccccc2)c(=Nc2ccc(F)cc2)s1	AddAB inh 99, E coli growth-2 99 | AddAB conf inactive | RecBCD counter inactive | bact viab count inactive
O=C(COc1ccccc1)NN=Cc1ccc([N+](=O)[O-])o1	none (no result: AddAB inh, phage Ecoli inh, Tat transport, E coli growth-2)
O=C(O)c1cn(-c2ccc(N3CCCC3)c(F)c2)c2c(F)c(F)c(F)cc2c1=O	AddAB inh 22.0, E coli growth-1 0.464, E coli growth-2 17.0 | AddAB conf 21.4 | RecBCD counter inactive | bact viab count inactive
CCn1cc(C(=O)NCCC(C)C)c(=O)c2cc(F)c(N3CCN(C(=O)c4ccco4)CC3)cc21	AddAB inh 26, E coli growth-1 0.15, E coli growth-2 16 | AddAB conf 99 | RecBCD counter inactive | bact viab count 36
Cc1ccc(/C=C/C(=O)c2ccccc(=O)c2O)cc1C	AddAB inh 13 | AddAB conf inactive | RecBCD counter 6.1 | bact viab count inactive
CCc1nnc(NS(=O)(=O)c2ccc(N=Cc3c(C)[nH]n(-c4ccc(Cl)cc4)c3=O)cc2)s1	AddAB inh 13.5 (no result: E coli growth-1) | AddAB conf inactive | RecBCD counter 7.0 | bact viab count inactive
O=C1c2ccccc2C(=O)c2c(Nc3ccc(CCO)cc3)ccc(O)c21	none (no result: E coli growth-1)
O=C1Nc2ccccc2/C1=C\C(=O)c1ccccc1	none
COc1ccc(OCC(O)CNc2ccc(Br)cc2)cc1 (stereo not given)	AddAB inh 12 | AddAB conf 13 | RecBCD counter 9.3 | bact viab count inactive

Screens deposited in PubChem BioAssay by several laboratories.
